# Sm TGR inh: qHTS Assay for the Inhibitors of Schistosoma Mansoni Peroxiredoxins; actives 3% (n = 360,000); purified TGR, DTNB reduction, TNB absorbance 405 nm; Potency, µM (series often up to 114 µM), hits mostly inhibitors; AID 485364, 2010; also: nearly all actives have a fitted effect of over 60% in size
#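 TGR 20 nM + NADPH 100 uM (dispensed conc.), cpd preinc 15 min RT; start with NADPH (500 uM addition) then DTNB (15 mM addition). Kinetic TNB absorbance, 405 nm filter. Four-parameter Hill fit across titration.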
# AMA1-RON2 inh: qHTS for Inhibitors of AMA1-RON; Towards Development of Antimalarial Drug Lead: Primary Screen; actives 0.2% (n = 360,000); AlphaScreen AMA1-biotinylated RON2 peptide binding; AID 720542, 2013; Potency, µM (series often up to 58.2 µM), usual class: inhibitors; Plasmodium falciparum AMA1 (3D7) - RON2 peptide interaction; also: nearly all actives have a fitted effect of over 45% in size
#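 AMA1 (3D7) with his tag at 25 nM final met compounds first, then biotinylated RON2 peptide at 25 nM; detection used donor plus acceptor beads, 10 µg/mL apiece, read by AlphaScreen after 30 min at room temperature.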
# Pf growth 96h: Primary qHTS for delayed death inhibitors of the malarial parasite plastid, 96 hour incubation; P. falciparum luciferase reporter growth, 96 h; actives 6.9% (n = 320,000); Potency, µM (doses to about 28.7 µM), hits mostly inhibitors; AID 504834, 2011
#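 Luminescence readout: decreased luciferase signal marks inhibited growth of reporter-expressing P. falciparum in infected red cells (2% hematocrit, 0.05% parasitemia final), exposed to compound two generations (96 h, 37 C, 5% CO2).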
# NS1 inh: qHTS Assay for Inhibitors of Influenza NS1 Protein Function | AID 2326, 2010 | actives 0.4% (n = 270,000) | Potency, µM (series often up to 46.1 µM); calls by dose curve; also: actives are rising curves; nearly all actives have a fitted effect of over 50% in size
#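 Read-out: OD600 growth recovery of NS1-expressing budding yeast. Cells grown overnight at 30C in -URA glucose medium, washed, resuspended and diluted 1:100 in 2% galactose assay medium, pH 6.0. Same strain lacking NS1 served as positive control.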
# Pf growth 48h: Primary qHTS for delayed death inhibitors of the malarial parasite plastid, 48 hour incubation; P. falciparum luciferase growth in erythrocytes, 48 h; Potency, µM (series often up to 28.7 µM), usual class: inhibitors; actives 5.9% (n = 310,000)
#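 Luminescence readout; reporter = integrated firefly luciferase in P. falciparum. RBC culture at 2% hematocrit, 0.1% parasitemia final, 37 C/5% CO2; decreased signal taken as growth inhibition.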
# Numbers stand for hits; . = inactive; ? = inconclusive; / = no result given; [ ] = another dose, or the depositor's remark. In the library only some 11% were active in any assay of this set; here they are far more common. Unless noted, calls follow the shape of the dose curve; as a rule, active = well fitted curve in the direction sought with a large enough effect; inconclusive = small, poorly fitted or top-dose-only effect, or another doubt; inactive = no such curve, though single readings can be large; an effect the other way counts as inactive or inconclusive.
SMILES,Sm TGR inh,AMA1-RON2 inh,Pf growth 96h,NS1 inh,Pf growth 48h
Cc1cc(C)cc(Oc2ccc(NC(=O)C3CC=CCC3C(=O)O)cc2)c1 (centres undefined),.,.,?,/,.[5.75 µM]
CCCCCOc1ccc(CSCCNC(=S)Nc2ccccc2)cc1,.,.,10.4µM,.,?
Cc1cccc(OCC(=O)Nc2ccc(C(=O)OCc3cc(=O)n4nc(C5CC5)sc4n3)cc2)c1,.,/,/,/,/
COC(=O)c1ccc(C2c3c(oc4cc(C)c(C)cc4c3=O)C(=O)N2CCCN(C)C)cc1 (centres undefined),?,/,.,.,5.22µM
Cc1ccc(NC(=O)CSc2nnc(-c3ccco3)o2)c(C)c1,/,.,.,.,.
COc1ccc(-n2c(C)cc(/C=C3\C(=N)N4N=C(CC(=O)N5CCOCC5)SC4=NC3=O)c2C)cc1,.,.,13.1µM,?,13.1µM
c1coc(CNCc2cccs2)c1,.,.,9.3µM,.,.
COc1cc(-c2nc(Cc3c(F)cccc3Cl)no2)cc(OC)c1OC,.,.,?,?,12µM
CCC(C)c1ccc(C(C)NC(=S)NCc2ccc(F)cc2)cc1 (centres undefined),.,.,?,.,?
OCCC1CN(Cc2cccn2-c2nccs2)CCN1Cc1ccc(F)c(F)c1 (centres undefined),?,.,13.1µM,.,?
COc1ccc(N(CC(=O)Nc2cccc(C)c2)S(=O)(=O)c2ccc(C)cc2)cc1OC,.,.,.,.,.
O=C(COc1ccc(F)cc1)Nc1nc(-c2ccccn2)cs1,.,.,?,/,?
COC(=O)c1cc(S(=O)(=O)N(C)Cc2ccco2)c[nH]1,.,.,?,.,.
CCOc1ccc(Cl)cc1S(=O)(=O)N1CCC(C(=O)NCc2cccnc2)CC1,.,.,.,.,.
Cc1noc(C)c1CSCC(=O)Nc1ccc(OC(F)F)c(Cl)c1,.,.,.,/,.
CCC1CN(C(=O)N2CCC(C(=O)NCc3cccc(F)c3)CC2)c2cc(C)ccc2O1 (centres undefined),.,/,/,/,/
Cc1ccc(N(C(=O)c2ccccc2Cl)C2=NC(C)CS2)c(C)c1 (centres undefined),.,.,14.7µM,.,?
Cc1nnc(SCC(=O)N2CCCC2)n(N)c1=O,.,.,.,/,.
CCN(CC(=O)O)S(=O)(=O)c1cc(Cl)ccc1Cl,.,.,13.1µM,.,.
CCOC(=O)c1c(C(=O)OCC)c(C)n(CCc2ccccc2)c1C,.,.,9.3µM,.,?
COc1ccc(CCNC(=O)c2cc(-c3ccc(C)cc3O)n[nH]2)cc1OC,.,.,7.38µM,.,/
CCc1cc(=O)oc2cc(C)cc(OCC(=O)NCCc3c[nH]c4ccccc34)c12,.,.,2.6µM,.,1.9µM
O=C(c1ccc(NS(=O)(=O)c2ccc(F)cc2)cc1)N1CCC1,.,.,.,/,.
FC(F)(F)c1cccc(Sc2nc(-c3ccccc3)nnc2C(F)(F)F)c1,.,.,?,.,12µM
O=C(OC1CCCCC1)c1ccc(NC(=O)C2CCCCC2)cc1,.,.,12µM,.,/
SMILES,Sm TGR inh,AMA1-RON2 inh,Pf growth 96h,NS1 inh,Pf growth 48h
CCc1ccc(NC(=O)Cn2nc(C)n3cccc3c2=O)cc1,.,.,.,.,.
CCN1C(=O)C(CC(=O)Nc2ccc(OC)cc2)N(Cc2cccnc2)C1=S (centres undefined),.,12µM,?,.,.
CC(=O)Nc1ccc(S(=O)(=O)N(Cc2cc3ccc(C)cc3[nH]c2=O)CC2CCCO2)cc1 (centres undefined),.,.,?,.,.
Cc1nc(C)c(C(=O)N/N=C/c2cc(Br)ccc2O)s1,.,.,5.2µM,.,2.3µM
Fc1cccc(NC(=S)NNc2ccccc2)c1,.,.,.,.,?
Cc1ccn2c(Nc3ccc4c(c3)OCO4)c(-c3ccco3)nc2c1,.,/,/,/,/
CC(C)c1cccc(C2=CC(=O)C[C@H](c3ccc4c(c3)OCO4)C2)c1,.,.,8.28µM,/,13.1µM
CN(CCO)c1nc(N)c2c(N)nc3c(c2c1C#N)CC(=O)N3C1CCCC1,.,/,?,?,?

# Screens deposited in PubChem by National Center for Advancing Translational Sciences (NCATS).
